Calls of active or inactive are those of the source. No rule for the calls is given here.
Target: Thyrotropin receptor (Homo sapiens) (UniProt P16473)
Experiment: Concentration-response assay for inverse agonists of the thyroid stimulating hormone receptor: ELISA activity detection
Details: HEK293-TSHR basal cAMP, ELISA chemiluminescence, 1 h
Source text: TSH is an alpha/beta heterodimeric glycoprotein hormone secreted from the anterior pituitary gland which belongs to the glycoprotein hormone family. The actions of TSH are mediated by a seven-transmembrane receptor, which upon TSH binding couples preferentially to the G-alpha (s) protein (Gs), resulting in activation of adenylate cyclase and increase in cyclic adenosine 3', 5' monophosphate (cAMP). The TSH receptor (THSR) is mainly expressed in thyroid follicular cells and regulates their growth and function. This cell based assay was conducted on a TSHR transfected HEK 293 cell line, measuring cAMP stimulation using antibody-based Homogeneous Time Resolved Fluorescence (HTRF). Our goal is to identify small molecules that will inhibit (antagonize) the thyroid-stimulating hormone receptor (TSHR), a member of the 7 transmembrane-spanning receptor (7TMR) family of cell surface receptors. TSHR-mediated hyperthyroidism is important in thyroid pathology. The development of small molecule antagonists of TSHR may lead to therapeutic approaches for TSHR-mediated hyperthyroidism caused by constitutively activating mutations or stimulating auto-antibodies associated with Graves' disease. Graves' disease is the leading cause of hyperthyroidism and is caused by autoantibodies that stimulate TSHR (TsAbs) causing thyroid growth and unregulated overproduction of thyroid hormones and existing treatments have liabilities (agranulocytosis). In addition, TSHRs are known to be expressed in multiple extrathyroidal tissues including bone, brain, kidney, testis, fat and cells of the immune system but the role of the TSHR in these tissues is not clear. Therefore, TSHR antagonists/inverse agonists could be used as probes of extrathyroidal TSHR function. Finally, TSHR inverse agonists, which are a subclass of antagonists that inhibit agonist-independent (or basal or constitutive) TSHR signaling, could be used to inhibit TSH-independent signaling in patients with recurrent or metastatic thyroid cancer who are receiving thyroid hormone to suppress TSH. A confirmatory assay of TSHR inverse agonists was conducted on a HEK 293 cell line stably expressing the TSHR, using an ELISA based cAMP competition assay using cAMP-Screen Direct System (Applied Biosystems, Foster City, CA) to measure cAMP stimulation.
Transiently transfected HEK-EM 293 cells or cells stably expressing TSHRs were seeded into 96-well plates at a density of 7 x10^4 cells per well in DMEM containing 10% FBS. Cells were cultured for 24 h before incubation for 20 min in HBSS/10 mM HEPES (pH 7.4). To determine basal cAMP production, cells were incubated for 1 h at 37 C in a humidified incubator in HBSS/HEPES containing 1mM IBMX (Sigma Chemical Co., St. Louis, MO) in the presence or absence of compound. The levels of cAMP in cells incubated in HBSS/HEPES without IBMX were subtracted in all experiments. After aspiration of the incubation medium, cells were lysed using lysis buffer of the cAMP-Screen Direct system (Applied Biosystems, Foster City, CA). The cAMP content of the cell lysate was determined using the method described in the manufacturer's protocol. The chemiluminescence signal was measured in a VICTOR3 V 1420 multilabel counter (PerkinElmer, Norwalk, CT). The potency (IC50) of the ligands were obtained from dose-response curves by data analysis with GraphPad Prism 4 for Windows.

Chain of Thyrotropin receptor (Homo sapiens) (P16473 whole entry, looked up): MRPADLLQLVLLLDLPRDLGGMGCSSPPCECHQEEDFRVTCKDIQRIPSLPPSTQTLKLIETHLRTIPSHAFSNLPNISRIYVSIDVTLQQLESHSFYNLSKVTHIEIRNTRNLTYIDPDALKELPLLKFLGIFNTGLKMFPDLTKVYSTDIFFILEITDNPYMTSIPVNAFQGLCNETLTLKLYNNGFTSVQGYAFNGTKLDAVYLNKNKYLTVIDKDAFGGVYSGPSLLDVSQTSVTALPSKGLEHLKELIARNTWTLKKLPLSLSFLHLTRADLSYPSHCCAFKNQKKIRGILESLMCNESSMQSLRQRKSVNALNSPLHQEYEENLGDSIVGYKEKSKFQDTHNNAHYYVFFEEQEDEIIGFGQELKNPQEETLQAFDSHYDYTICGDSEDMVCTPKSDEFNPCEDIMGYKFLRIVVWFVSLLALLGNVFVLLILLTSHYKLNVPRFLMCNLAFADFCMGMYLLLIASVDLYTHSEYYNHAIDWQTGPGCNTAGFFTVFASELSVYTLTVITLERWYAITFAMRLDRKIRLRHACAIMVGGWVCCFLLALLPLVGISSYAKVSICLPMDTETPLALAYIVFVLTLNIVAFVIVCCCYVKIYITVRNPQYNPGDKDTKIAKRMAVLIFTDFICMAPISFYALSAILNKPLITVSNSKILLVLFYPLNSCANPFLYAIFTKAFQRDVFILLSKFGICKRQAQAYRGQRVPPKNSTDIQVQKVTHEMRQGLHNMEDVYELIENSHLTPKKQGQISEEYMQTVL

outcome, inactive:
COc1ccc(C2Nc3ccccc3C(=O)N2Cc2ccco2)cc1CSc1c(C)cccc1C (stereo unspecified), COc1ccc(C2Nc3ccccc3C(=O)N2Cc2ccccc2)cc1COc1c(C)cccc1C (stereo unspecified), COc1ccc(C2Nc3ccccc3C(=O)N2Cc2cccs2)cc1COc1c(C)cccc1C (stereo unspecified), COc1ccc(C2Nc3ccccc3C(=O)N2Cc2ccc(C)o2)cc1COc1c(C)cccc1C (stereo unspecified), COc1ccc(C2Nc3ccccc3C(=O)N2Cc2ccccn2)cc1COc1c(C)cccc1C (stereo unspecified), COc1ccc(C2Nc3ccccc3C(=O)N2Cc2ccco2)cc1COc1ccccc1C (stereo unspecified), COc1ccc(C2Nc3cccc(O)c3C(=O)N2Cc2ccco2)cc1COc1c(C)cc(NC(C)=O)cc1C (stereo unspecified)

IC50, active:
Cc1cccc(C)c1OCc1cccc(C2Nc3ccccc3C(=O)N2Cc2ccco2)c1 (stereo unspecified) 5 µM, CCc1cccc(CC)c1OCc1cc(C2Nc3ccccc3C(=O)N2Cc2ccco2)ccc1OC (stereo unspecified) 11 µM, COc1ccc(C2Nc3ccccc3C(=O)N2Cc2cccnc2)cc1COc1c(C)cccc1C (stereo unspecified) 7 µM, COc1ccc(C2Nc3ccccc3C(=O)N2Cc2ccco2)cc1COc1c(C)cc(NC(C)=O)cc1C (stereo unspecified) 6 µM

Source: PubChem BioAssay AID504379 (National Center for Advancing Translational Sciences (NCATS), 2011)
